Reference: PubChem BioAssay (EPA / NIEHS)
Calls of active or inactive are those of the source. The calls were made as follows: active = hit-call score of the fitted dose curve at least 0.9, where 1 is the maximum; inactive = score below 0.9.

Experiments:
Settings in all cases: mRNA level, 48 h; actives raise or lower the signal
[1] = read-out: Alkaline Phosphatase, Placental (ALPP) gene, ALPP (gene 250); experiment: LTEA_HepaRG_ALPP: Life Technologies and Expression Analysis (LTEA) Assay for Alkaline Phosphatase, Placental (ALPP) gene using HepaRG (AID 2283468)
Summary of the method: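 HepaRG cells plated 48 h, then exposed in duplicate for 48 h in serum-free induction medium to 8-point half-log series from 100 uM in 0.5% DMSO. ALPP mRNA by TaqMan qRT-PCR, normalized to ACTB/GAPDH/POLR2A; bidirectional fit versus DMSO.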

[2] = read-out: Bcl-2 (BAD) gene, BAD (gene 572); experiment: LTEA_HepaRG_BAD: Life Technologies and Expression Analysis (LTEA) Assay for Bcl-2 (BAD) gene using HepaRG (AID 2283469)
Summary of the method: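 Read-out: qRT-PCR of BAD mRNA, normalized to three housekeeping genes. Human HepaRG cultures got 48 h chemical exposure in 0.5% DMSO, duplicate eight-point half-log series topping at 100 uM. Gain or loss of signal fitted versus DMSO vehicle.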

[3] = read-out: Bcl-2 (BAX) gene, BAX (gene 581); experiment: LTEA_HepaRG_BAX: Life Technologies and Expression Analysis (LTEA) Assay for Bcl-2 (BAX) gene using HepaRG (AID 2283470)
Summary of the method: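 qRT-PCR read-out of BAX mRNA, normalized to three housekeeping genes, after 48 h chemical exposure of human HepaRG cells in serum-free induction medium; eight-point half-log series, top 100 uM, 0.5% DMSO vehicle; bidirectional fit versus DMSO.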

[4] = read-out: adenosine kinase (ADK) gene, ADK (gene 132); experiment: LTEA_HepaRG_ADK: Life Technologies and Expression Analysis (LTEA) Assay for adenosine kinase (ADK) gene using HepaRG (AID 2283471)
Summary of the method: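 Read-out is ADK transcript level measured by qRT-PCR and normalised to three housekeeping genes. Cells are human HepaRG, dosed for 48 h at up to 100 uM in 0.5% DMSO. Gain or loss of signal is fitted against DMSO controls.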

[5] = read-out: Alpha-fetoprotein (AFP) gene, AFP (gene 174); experiment: LTEA_HepaRG_AFP: Life Technologies and Expression Analysis (LTEA) Assay for Alpha-fetoprotein (AFP) gene using HepaRG (AID 2283472)
Summary of the method: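 qRT-PCR (Fluidigm TaqMan) readout of AFP transcript, normalized to three housekeeping genes, fitted bidirectionally against 0.5% DMSO baseline. HepaRG cells received chemicals for 48 h in serum-free induction medium, top concentration 100 uM, half-log steps.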

BCL2L11 (gene 10018) = experiment: LTEA_HepaRG_BCL2L11: Life Technologies and Expression Analysis (LTEA) Assay for Bcl-2 (BCL2L11) gene using HepaRG (AID 2283473)
Summary of the method: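 Differentiated human HepaRG cells were exposed 48 h in serum-free induction medium to eight half-log concentrations up to 100 uM in 0.5% DMSO, in duplicate. BCL2L11 mRNA was quantified by TaqMan qRT-PCR, normalized to ACTB, GAPDH and POLR2A; induction or repression fitted versus DMSO.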

[6] = read-out: Apolipoprotein A-V (APOA5) gene, APOA5 (gene 116519); experiment: LTEA_HepaRG_APOA5: Life Technologies and Expression Analysis (LTEA) Assay for Apolipoprotein A-V (APOA5) gene using HepaRG (AID 2283474)
Summary of the method: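 Differentiated HepaRG cells in serum-free induction medium, exposed 48 h in duplicate to eight half-log concentrations topping at 100 uM (0.5% DMSO). APOA5 mRNA by Fluidigm TaqMan qRT-PCR, normalized to ACTB, GAPDH and POLR2A; bidirectional fit versus DMSO.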

[7] = read-out: Apoptosis regulator Bcl-2 (Homo sapiens) (UniProt P10415); experiment: LTEA_HepaRG_BCL2: Life Technologies and Expression Analysis (LTEA) Assay for Bcl-2 gene using HepaRG (AID 2283475)
Summary of the method: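 qRT-PCR read-out (Fluidigm TaqMan) of BCL2 transcript, normalised to three housekeeping genes, after 48 h chemical exposure of HepaRG cells; 8-point half-log series, top 100 uM, 0.5% DMSO vehicle. Gain or loss of signal fitted relative to DMSO baseline.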

[8] = read-out: Bcl-2 (BID) gene, BID (gene 637); experiment: LTEA_HepaRG_BID: Life Technologies and Expression Analysis (LTEA) Assay for Bcl-2 (BID) gene using HepaRG (AID 2283476)
Summary of the method: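 HepaRG, 48 h exposure, 8-pt half-log series, top 100 uM, 0.5% DMSO vehicle, duplicates. Readout: BID mRNA by TaqMan qRT-PCR; housekeeping-normalized; bidirectional curve fit vs DMSO baseline.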

Caspase-3 (Homo sapiens) = Caspase-3 (Homo sapiens) (UniProt P42574); experiment: LTEA_HepaRG_CASP3: Life Technologies and Expression Analysis (LTEA) Assay for cysteine-aspartic acid protease (CASP3) using HepaRG (AID 2283477)
Chain of Caspase-3 (Homo sapiens) (P42574 whole entry, looked up): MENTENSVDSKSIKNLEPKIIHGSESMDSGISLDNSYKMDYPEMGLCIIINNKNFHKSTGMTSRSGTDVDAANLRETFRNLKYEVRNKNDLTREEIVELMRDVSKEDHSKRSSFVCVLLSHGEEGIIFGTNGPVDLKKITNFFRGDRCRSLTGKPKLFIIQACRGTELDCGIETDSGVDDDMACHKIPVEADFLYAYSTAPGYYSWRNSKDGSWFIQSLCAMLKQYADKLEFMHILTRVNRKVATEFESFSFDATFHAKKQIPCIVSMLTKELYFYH
Summary of the method: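 Differentiated HepaRG cells, plated 48 h, were treated in duplicate in serum-free induction medium for 48 h with eight half-log concentrations up to 100 uM in 0.5% DMSO. CASP3 mRNA measured by qRT-PCR, normalized to ACTB, GAPDH, POLR2A.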

[9] = read-out: Cytochrome P450 (CYP24A1), CYP24A1 (gene 1591); experiment: LTEA_HepaRG_CYP24A1: Life Technologies and Expression Analysis (LTEA) Assay for Cytochrome P450 (CYP24A1) using HepaRG (AID 2283478)
Summary of the method: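 HepaRG cells plated 48 h, then exposed in duplicate in serum-free induction medium for 48 h to 8-point half-log series from 100 uM in 0.5% DMSO. CYP24A1 mRNA by Fluidigm qRT-PCR, normalized to ACTB, GAPDH, POLR2A; bidirectional fit versus DMSO.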

[10] = read-out: Cytochrome P450 (CYP1A2), CYP1A2 (gene 1544); experiment: LTEA_HepaRG_CYP1A2: Life Technologies and Expression Analysis (LTEA) Assay for Cytochrome P450 (CYP1A2) using HepaRG (AID 2283479)
Summary of the method: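 Differentiated human HepaRG cells in serum-free induction medium exposed 48 hours in duplicate to 8 half-log concentrations from 100 uM, 0.5% DMSO. CYP1A2 mRNA quantified by qRT-PCR, normalized to ACTB, GAPDH and POLR2A; bidirectional fitting versus DMSO.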

[11] = read-out: cysteine-aspartic acid protease (CASP8), CASP8 (gene 841); experiment: LTEA_HepaRG_CASP8: Life Technologies and Expression Analysis (LTEA) Assay for cysteine-aspartic acid protease (CASP8) using HepaRG (AID 2283480)
Summary of the method: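 CASP8 transcript measured by TaqMan qRT-PCR with ACTB/GAPDH/POLR2A normalization, after 48 h chemical exposure of HepaRG cells in serum-free induction medium. Eight concentrations, top 100 uM, half-log steps, 0.5% DMSO vehicle; fits in both directions versus DMSO.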

[12] = read-out: Cytochrome P450 (CYP2B6), CYP2B6 (gene 1555); experiment: LTEA_HepaRG_CYP2B6: Life Technologies and Expression Analysis (LTEA) Assay for Cytochrome P450 (CYP2B6) using HepaRG (AID 2283481)
Summary of the method: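 Differentiated human HepaRG cells in serum-free induction medium, dosed in duplicate for 48 h over 8 half-log concentrations topping at 100 uM (0.5% DMSO). CYP2B6 mRNA measured by TaqMan qRT-PCR, normalized to ACTB, GAPDH, POLR2A; bidirectional fit versus DMSO.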

[13] = read-out: Cytochrome P450 2C19 (Homo sapiens) (UniProt P33261); experiment: LTEA_HepaRG_CYP2C19: Life Technologies and Expression Analysis (LTEA) Assay for CYP2C19 using HepaRG (AID 2283482)
Summary of the method: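 Differentiated HepaRG cells in serum-free induction medium exposed 48 h in duplicate, 8 concentrations from 100 uM by half-log steps in 0.5% DMSO. CYP2C19 mRNA measured by TaqMan qRT-PCR, normalized to ACTB, GAPDH, POLR2A. Bidirectional fit versus DMSO.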

CYP2C8 (gene 1558) = experiment: LTEA_HepaRG_CYP2C8: Life Technologies and Expression Analysis (LTEA) Assay for CYP2C8 using HepaRG (AID 2283483)
Summary of the method: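 CYP2C8 expression measured by TaqMan qRT-PCR and normalized to three housekeeping genes. HepaRG cultures were treated for 48 h with an eight-point half-log series topping at 100 uM, vehicle 0.5% DMSO, duplicates; fitted both directions against DMSO.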

CYP2C9 (gene 1559) = experiment: LTEA_HepaRG_CYP2C9: Life Technologies and Expression Analysis (LTEA) Assay for CYP2C9 using HepaRG (AID 2283484)
Summary of the method: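 CYP2C9 transcript level, quantified by TaqMan qRT-PCR against three housekeeping genes, was fitted bidirectionally relative to 0.5% DMSO. HepaRG cultures were treated 48 h, in duplicate, at eight half-log concentrations topping at 100 uM.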

CYP2E1 (gene 1571) = experiment: LTEA_HepaRG_CYP2E1: Life Technologies and Expression Analysis (LTEA) Assay for CYP2E1 using HepaRG (AID 2283485)
Summary of the method: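 CYP2E1 transcript was measured by TaqMan qRT-PCR in human HepaRG cultures after 48 h chemical exposure (top 100 uM, half-log steps, 0.5% DMSO vehicle). Housekeeping-gene normalization; gain or loss fitted relative to DMSO baseline.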

CYP4A11 (gene 1579) = experiment: LTEA_HepaRG_CYP4A11: Life Technologies and Expression Analysis (LTEA) Assay for CYP4A11 using HepaRG (AID 2283486)
Summary of the method: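 Differentiated HepaRG cells, 48 h after plating, exposed in duplicate for 48 h to 8 half-log concentrations up to 100 uM in 0.5% DMSO in serum-free induction medium. CYP4A11 mRNA measured by TaqMan qRT-PCR, normalized to ACTB, GAPDH and POLR2A.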

Chain of Cytochrome P450 2C19 (Homo sapiens) (P33261 whole entry, looked up): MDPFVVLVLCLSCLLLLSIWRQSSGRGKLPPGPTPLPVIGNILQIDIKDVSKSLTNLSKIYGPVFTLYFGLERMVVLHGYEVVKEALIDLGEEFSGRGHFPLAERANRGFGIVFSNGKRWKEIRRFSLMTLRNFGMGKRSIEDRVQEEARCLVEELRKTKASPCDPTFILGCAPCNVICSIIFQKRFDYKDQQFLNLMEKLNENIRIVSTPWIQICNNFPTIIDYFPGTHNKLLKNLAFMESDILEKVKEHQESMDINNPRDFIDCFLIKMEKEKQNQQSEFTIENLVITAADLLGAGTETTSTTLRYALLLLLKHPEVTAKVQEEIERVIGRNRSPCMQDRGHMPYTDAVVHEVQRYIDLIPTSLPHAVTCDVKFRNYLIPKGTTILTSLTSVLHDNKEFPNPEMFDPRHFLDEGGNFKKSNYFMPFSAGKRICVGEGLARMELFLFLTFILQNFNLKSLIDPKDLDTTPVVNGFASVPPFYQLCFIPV
Chain of Apoptosis regulator Bcl-2 (Homo sapiens) (P10415 whole entry, looked up): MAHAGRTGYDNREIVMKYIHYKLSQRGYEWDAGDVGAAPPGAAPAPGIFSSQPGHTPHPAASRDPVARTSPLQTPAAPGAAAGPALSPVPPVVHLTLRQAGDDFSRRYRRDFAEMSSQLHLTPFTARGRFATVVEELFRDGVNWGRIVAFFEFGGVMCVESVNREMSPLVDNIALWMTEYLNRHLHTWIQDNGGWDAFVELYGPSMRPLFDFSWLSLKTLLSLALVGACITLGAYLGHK

In the case of `CCN(CC)CCNc1ccc(CNC=O)c2sc3ccc(OC)cc3c(=O)c12`, the outcome [1] was “inactive”, the outcome [2] was “inactive” and the outcome [3] was “inactive”. The AC50 [4] was 76.7 µM (active), the AC50 [5] was 11.5 µM (active) and the AC50 (BCL2L11 (gene 10018)) was 21.9 µM (active). The AC50 [6] was 12.4 µM (active), the outcome [7] was “inactive” and the outcome [8] was “inactive”. The AC50 (Caspase-3 (Homo sapiens)) was 72.7 µM (active), the outcome [9] was “inactive” and the outcome [10] was “inactive”. The AC50 [11] was 50 µM (active), the AC50 [12] was 7.58 µM (active) and the outcome [13] was “inactive”. For the same compound, the outcome (CYP2C8 (gene 1558)) was “inactive”, the AC50 (CYP2C9 (gene 1559)) was 16.8 µM (active) and the AC50 (CYP2E1 (gene 1571)) was 12.8 µM (active). The AC50 (CYP4A11 (gene 1579)) was 26 µM (active).
With `O=c1c(-c2ccc(O)cc2)coc2cc(O)ccc12` the outcome [1] was “inactive”, the outcome [2] was “inactive” and the outcome [3] was “inactive”. The outcome [4] was “inactive”, the outcome [5] was “inactive” and the outcome (BCL2L11 (gene 10018)) was “inactive”. The outcome [6] was “inactive”, the outcome [7] was “inactive” and the outcome [8] was “inactive”. For the same compound, the outcome (Caspase-3 (Homo sapiens)) was “inactive”, the outcome [9] was “inactive” and the outcome [10] was “inactive”. For the same compound, the outcome [11] was “inactive”, the outcome [12] was “inactive” and the outcome [13] was “inactive”. For the same compound, the outcome (CYP2C8 (gene 1558)) was “inactive”, the outcome (CYP2C9 (gene 1559)) was “inactive” and the outcome (CYP2E1 (gene 1571)) was “inactive”. The outcome (CYP4A11 (gene 1579)) was “inactive”.
In the case of `NC(=O)N(O)[C@@H]1C=C[C@H](Oc2cccc(Oc3ccc(F)cc3)c2)C1`, the AC50 [1] was 3.76 µM (active), the outcome [2] was “inactive” and the AC50 [3] was 64.5 µM (active). The outcome [4] was “inactive”, the AC50 [5] was 20.2 µM (active) and the AC50 (BCL2L11 (gene 10018)) was 12.3 µM (active). The AC50 [6] was 37.7 µM (active), the AC50 [7] was 73.9 µM (active) and the outcome [8] was “inactive”. For the same compound, the outcome (Caspase-3 (Homo sapiens)) was “inactive”, the outcome [9] was “inactive” and the AC50 [10] was 21.2 µM (active). The outcome [11] was “inactive”, the AC50 [12] was 34.4 µM (active) and the AC50 [13] was 76.7 µM (active). For the same compound, the AC50 (CYP2C8 (gene 1558)) was 27.3 µM (active), the AC50 (CYP2C9 (gene 1559)) was 58.8 µM (active) and the AC50 (CYP2E1 (gene 1571)) was 32.1 µM (active). For the same compound, the AC50 (CYP4A11 (gene 1579)) was 30.8 µM (active).
